# Results filed as inconclusive are left out. A call without a number means that no potency is given here. Unmarked numbers belong to inactive results. Calls of active or inactive are those of the source. The call rests on the fitted dose curve; in most records, active means well fitted curve in the direction sought with a large enough effect in the repeat runs; inconclusive means weak or mixed curves; inactive means no such curve, though single readings can be large; an effect the other way counts as inactive or inconclusive.
# Tests used:
# [1] = qHTS assay to identify small molecule agonists of the RXR signaling pathway - cell viability counter screen (AID 1159529);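 further: HEK 293T cells carrying an RXR-alpha UAS beta-lactamase reporter; nearly all actives have a fitted effect of over 50% in size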
# Summary of the method: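 Tox21 10K compounds were tested for cytotoxicity against GeneBLAzer RXR-alpha HEK 293T cells grown in 2% charcoal-stripped FBS. Exposure lasted 16 hr at 37 C, 5% CO2; viability read by CellTiter-Glo luminescence.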
# [2] = qHTS assay to identify small molecule antagonists of the retinoid acid receptor (RAR) signaling pathway - cell viability counter screen (AID 1159551); further: nearly all actives have a fitted effect of over 35% in size
# Summary of the method: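 Seed C3RL4 cells; next day add compound, then retinol to 1 uM final; incubate 6 h at 37 C; add CellTiter-Glo; read luminescence after 30 min at RT.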
# [3] = qHTS assay to identify small molecule antagonists of the retinoic acid receptor (RAR) signaling pathway (AID 1159552; further: nearly all actives have a fitted effect of over 50% in size)
# Summary of the method: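 Overnight-plated C3RL4 reporter cells get compound, then retinol to 1 uM final; plates sit 6 hr at 37 C, 5% CO2. A luciferase reagent is added and light output recorded after 30 min at room temperature.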
# [4] = qHTS assay to identify small molecule agonists of the retinoic acid receptor (RAR) signaling pathway (AID 1159553); conditions: C3RL4 RARE luciferase reporter, agonist, 6 h; activation: at 73.3 µM (top of the series)
# Summary of the method: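 Activation of retinol signaling was monitored via a RARE luciferase reporter in C3RL4 cells. After 6 hr compound treatment at 37 C, detection reagent was added for 30 min at room temperature before luminescence reading.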
# [5] = qHTS assay to identify small molecule antagonists of the estrogen related receptor (ERR) signaling pathway from Tox21 library - cell viability counter screen (AID 1224834); further: nearly all actives have a fitted effect of over 30% in size
# Summary of the method: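 CellTiter-Fluor fluorescence measured; ERR cells; 17.5 h compound incubation at 37 C; 30 min reagent step.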
# [6] = molecular target: Luciferin 4-monooxygenase (Photinus pyralis) (UniProt P08659); assay: qHTS assay to identify small molecule inhibitors of firefly luciferase (AID 1224835); further: nearly all actives have a fitted effect of over 25% in size; further: potency means the concentration at half of the fitted maximal effect
# Summary of the method: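 Biochemical qHTS: compounds run as interplate titrations against purified firefly enzyme, with D-luciferin and ATP each at its KM concentration. Light output recorded by CCD imaging.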
# [7] = qHTS assay to identify small molecule agonists of the constitutive androstane receptor (CAR) signaling pathway - cell viability counter screen (AID 1224836); further: nearly all actives have a fitted effect of over 45% in size
# Summary of the method: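 Fluorescence from CellTiter-Fluor indicates live cells after 23 h exposure. The human hepatoma line expresses hCAR and a CYP2B6-2.2kb reporter. Incubation medium contains 0.75 uM PK11195 (final).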
# [8] = qHTS assay to identify small molecule antagonists of the constitutive androstane receptor (CAR) signaling pathway - cell viability counter screen (AID 1224837); further: nearly all actives have a fitted effect of over 45% in size
# Summary of the method: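 Using CellTiter-Fluor, viability is scored in HepG2 cells stably carrying hCAR and a 2.2kb CYP2B6 reporter after 23 hr compound exposure across 15 concentrations, with CITCO present at 50 nM.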
# Luciferin 4-monooxygenase (Photinus pyralis), sequence (P08659 whole entry, looked up): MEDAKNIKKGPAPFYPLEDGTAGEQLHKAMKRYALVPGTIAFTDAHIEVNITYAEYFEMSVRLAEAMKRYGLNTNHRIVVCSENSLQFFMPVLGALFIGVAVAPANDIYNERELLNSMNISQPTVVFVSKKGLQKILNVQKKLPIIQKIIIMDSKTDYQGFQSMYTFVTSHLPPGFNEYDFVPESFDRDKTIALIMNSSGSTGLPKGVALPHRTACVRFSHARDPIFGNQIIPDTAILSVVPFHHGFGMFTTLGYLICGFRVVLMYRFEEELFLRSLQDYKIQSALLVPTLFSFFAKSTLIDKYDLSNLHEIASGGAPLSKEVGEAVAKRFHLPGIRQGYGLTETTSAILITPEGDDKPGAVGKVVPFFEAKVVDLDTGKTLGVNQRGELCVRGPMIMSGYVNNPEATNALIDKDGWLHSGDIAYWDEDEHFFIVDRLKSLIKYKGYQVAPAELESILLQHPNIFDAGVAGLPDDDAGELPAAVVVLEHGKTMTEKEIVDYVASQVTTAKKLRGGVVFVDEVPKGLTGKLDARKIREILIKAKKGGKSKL
SMILES,outcome [1],outcome [2],Potency [3],Potency [4],Potency [5],Potency [6],outcome [7],Potency [8],"activity change, negative = cytotoxicity [1]","activity change, negative = cytotoxicity [2]","activity, negative = inhibition [3]",activation [4],"viability change, negative = cytotoxic [5]","activity change, negative = inhibition [6]","viability change, negative = cytotoxic [7]","activity change, negative = cytotoxicity [8]"
CNC(=O)C(c1ccccc1)c1ccccc1,inactive,inactive,inactive,inactive,inactive,inactive,inactive,inactive,,,,,,,,
CC(C)c1ccccc1O,inactive,inactive,inactive,inactive,inactive,inactive,inactive,inactive,,,,,,,,
O=CN1CCOCC1,inactive,inactive,inactive,inactive,inactive,inactive,inactive,inactive,,,,,,,,
CCN1CN(CC)CN(CC)C1,inactive,inactive,inactive,inactive,inactive,inactive,inactive,inactive,,,,,,,,
O=C(O)Cc1cccc(-c2cc(CCCCCCc3ccc(O[C@H]4O[C@H](CO)[C@@H](O)[C@H](O)[C@@H]4O)c(-c4cccc(CC(=O)O)c4)c3)ccc2O[C@H]2O[C@H](CO)[C@@H](O)[C@H](O)[C@@H]2O)c1,,,,,,,,,12.1% [at 0.29 µM],-1.44% [at 0.349 µM],-0.764% [at 0.349 µM],0.783% [at 0.756 µM],-1.71% [at 0.349 µM],2.97% [at 0.435 µM],5.82% [at 0.349 µM],5.71% [at 0.349 µM]
CC(C)=CC(C)(C)C,inactive,inactive,inactive,inactive,inactive,inactive,inactive,inactive,,,,,,,,
O=c1[nH]c(=O)c2ccccc2o1,inactive,inactive,inactive,inactive,inactive,inactive,inactive,inactive,,,,,,,,
CCCCC(CC)C(=O)OC(C)C (stereo not drawn),inactive,inactive,inactive,inactive,inactive,inactive,inactive,inactive,,,,,,,,
CC1=CC[C@H](CC=O)C1(C)C,inactive,inactive,inactive,inactive,inactive,inactive,inactive,inactive,,,,,,,,
C[CH2][Ge]([Cl])([CH2]C)[CH2]C,inactive,inactive,inactive,inactive,inactive,inactive,inactive,inactive,,,,,,,,
COC(=O)CCC(=O)O,inactive,inactive,inactive,inactive,inactive,inactive,inactive,inactive,,,,,,,,
Cc1oc(=O)oc1CN1CCN(c2cc3c(cc2F)c(=O)c(C(=O)O)c2n3C(C)S2)CC1 (stereo not drawn),inactive,inactive,inactive,inactive,inactive,inactive,inactive,inactive,,,,,,,,
CC1(N)CCC(C(C)(C)N)CC1 (stereo not drawn),inactive,inactive,inactive,inactive,inactive,inactive,inactive,inactive,,,,,,,,
O=C(O)/C=C/c1ccccc1,inactive,inactive,inactive,inactive,inactive,inactive,inactive,inactive,,,,,,,,
O=P(O)(O)OCC(O)CO (stereo not drawn),inactive,inactive,inactive,inactive,inactive,inactive,inactive,inactive,,,,,,,,
CCCCC(=O)N(C)C,inactive,inactive,inactive,inactive,inactive,inactive,inactive,inactive,,,,,,,,
CCCCCCCC[Si](OCC)(OCC)OCC,inactive,inactive,inactive,inactive,inactive,inactive,inactive,inactive,,,,,,,,
CCCCOC(=O)C(C)OC(=O)CCC (stereo not drawn),inactive,inactive,inactive,inactive,inactive,inactive,inactive,inactive,,,,,,,,
C=CCOc1c(Br)cc(C(C)(C)c2cc(Br)c(OCC=C)c(Br)c2)cc1Br,inactive,inactive,inactive,inactive,inactive,inactive,inactive,inactive,,,,,,,,
CCCCCCCCCCCCOC(C)=O,inactive,inactive,inactive,inactive,inactive,inactive,inactive,inactive,,,,,,,,
CCCCCCCCOC(C)=O,inactive,inactive,inactive,inactive,inactive,inactive,inactive,inactive,,,,,,,,
COCC(=O)Nc1c(I)c(C(=O)NCC(O)CO)c(I)c(C(=O)N(C)CC(O)CO)c1I (stereo not drawn),inactive,inactive,inactive,inactive,inactive,inactive,inactive,inactive,,,,,,,,
CCC(CO)CO,inactive,inactive,inactive,inactive,inactive,inactive,inactive,inactive,,,,,,,,
CCN(CC)C(=O)C1CN2CCc3cc(OC)c(OC)cc3C2CC1OC(C)=O (stereo not drawn),inactive,inactive,inactive,inactive,inactive,inactive,inactive,inactive,,,,,,,,
O=C1OC(=O)c2cc(Oc3ccc4c(c3)C(=O)OC4=O)ccc21,inactive,inactive,inactive,inactive,inactive,inactive,inactive,inactive,,,,,,,,
NC(=O)NNC(N)=O,inactive,inactive,inactive,inactive,inactive,inactive,inactive,inactive,,,,,,,,

SMILES,outcome [1],outcome [2],Potency [3],Potency [4],Potency [5],Potency [6],outcome [7],Potency [8],"activity change, negative = cytotoxicity [1]","activity change, negative = cytotoxicity [2]","activity, negative = inhibition [3]",activation [4],"viability change, negative = cytotoxic [5]","activity change, negative = inhibition [6]","viability change, negative = cytotoxic [7]","activity change, negative = cytotoxicity [8]"
O=c1cc(O)c(Cl)c[nH]1,inactive,inactive,inactive,inactive,inactive,inactive,inactive,inactive,,,,,,,,
CC(C)C(=O)c1ccccc1,inactive,inactive,inactive,inactive,inactive,inactive,inactive,inactive,,,,,,,,
CCCCCCCC/C=C\CCCCCCCC(=O)OC[C@@H](O)[C@H]1OC[C@H](O)[C@H]1O,inactive,inactive,inactive,inactive,inactive,inactive,inactive,inactive,,,,,,,,
C[C@H](CCC(=O)NCC(=O)O)[C@H]1CC[C@H]2[C@@H]3[C@H](O)C[C@@H]4C[C@H](O)CC[C@]4(C)[C@H]3C[C@H](O)[C@]12C,inactive,inactive,inactive,inactive,inactive,inactive,inactive,inactive,,,,,,,,
Nc1ccc(S(=O)(=O)NC(=O)c2ccccc2)cc1,inactive,inactive,inactive,inactive,inactive,inactive,inactive,inactive,,,,,,,,
COc1cc2c3cc1Oc1cc(ccc1O)C[C@@H]1c4c(cc(OC)c(O)c4Oc4ccc(cc4)C[C@@H]3N(C)CC2)CC[N+]1(C)C,inactive,inactive,inactive,inactive,inactive,inactive,inactive,inactive,,,,,,,,
CC(C)(C)NCCO,inactive,inactive,inactive,inactive,inactive,inactive,inactive,inactive,,,,,,,,
C1=CCC(c2ccccc2)CC1 (stereo not drawn),inactive,inactive,inactive,inactive,inactive,inactive,inactive,inactive,,,,,,,,
CCCCCCCCCCCCC,inactive,inactive,inactive,inactive,inactive,inactive,inactive,inactive,,,,,,,,
O=C1NC2NC(=O)NC2N1 (stereo not drawn),inactive,inactive,inactive,inactive,inactive,inactive,inactive,inactive,,,,,,,,
Cc1nc([N+](=O)[O-])cn1-c1ccc([N+](=O)[O-])cc1,inactive,inactive,inactive,inactive,inactive,inactive,inactive,inactive,,,,,,,,
CCOC(=O)CC#N,inactive,inactive,inactive,inactive,inactive,inactive,inactive,inactive,,,,,,,,
Cc1ccc(S(=O)(=O)NC(=O)NC2CCCCCCC2)cc1,inactive,inactive,inactive,inactive,inactive,inactive,inactive,inactive,,,,,,,,
OC[C@@H](O)[C@H](O)[C@@H](O)[C@@H](O)CO,inactive,inactive,inactive,inactive,inactive,inactive,inactive,inactive,,,,,,,,
COC(OC)C(C)c1ccccc1 (stereo not drawn),inactive,inactive,inactive,inactive,inactive,inactive,inactive,inactive,,,,,,,,
c1ccccc1,inactive,inactive,inactive,inactive,inactive,inactive,inactive,inactive,,,,,,,,
CC(C)COC(=O)CCCCC(=O)OCC(C)C,inactive,inactive,inactive,inactive,inactive,inactive,inactive,inactive,,,,,,,,
CC(=O)N(CC(O)CO)c1c(I)c(C(=O)NCC(O)CO)c(I)c(C(=O)NCC(O)CO)c1I (stereo not drawn),inactive,inactive,inactive,inactive,inactive,inactive,inactive,inactive,,,,,,,,
Cc1ccccc1C,inactive,inactive,inactive,inactive,inactive,inactive,inactive,inactive,,,,,,,,
CC(C)SCc1ccco1,inactive,inactive,inactive,inactive,inactive,inactive,inactive,inactive,,,,,,,,
CC(=O)OC(C)(C)Cc1ccccc1,inactive,inactive,inactive,inactive,inactive,inactive,inactive,inactive,,,,,,,,
CC(C)COC(=O)COc1ccc(Cl)cc1Cl,inactive,inactive,inactive,inactive,inactive,11.2 µM (active),inactive,inactive,,,,,,,,
NC(=O)NC(=O)Cc1ccccc1,inactive,inactive,inactive,inactive,inactive,inactive,inactive,inactive,,,,,,,,
CCNC(=O)NCCCOc1cccc(CN2CCCCC2)c1,inactive,inactive,inactive,inactive,inactive,inactive,inactive,inactive,,,,,,,,
CC(=O)Nc1ncc([N+](=O)[O-])s1,inactive,inactive,inactive,inactive,inactive,inactive,inactive,inactive,,,,,,,,
